The text below walks through data of PubChem BioAssay (Tox21).

Values joined by “and” are separate entries in the source; they are usually repeats but may differ in a detail not shown here. Equal values may be shown once. Records with an inconclusive call do not appear. Active and inactive are the calls of the source. Unless noted, the call rests on the fitted dose curve; in most records, active means well fitted curve in the direction sought with a large enough effect in the repeat runs; inconclusive means weak or mixed curves; inactive means no such curve, though single readings can be large; an effect the other way counts as inactive or inconclusive.

The nature of test [1]: qHTS assay to identify small molecule antagonists of the thyroid receptor (TR) signaling pathway (AID 743065). Further: nearly all actives have a fitted effect of over 55% in size. Put shortly:
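Antagonism measured as loss of luciferase signal in GH3 cells stably carrying a TRE-luciferase reporter, co-treated with compound and T3 (1 nM final) for 23.5 h at 37 C. Viability was read in the same well by CellTiter-Fluor.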

Test [2] concerns thyroid hormone receptor (rat, GH3 cells). Briefly: qHTS assay to identify small molecule agonists of the thyroid receptor (TR) signaling pathway (AID 743066; calls by dose curve).
In test [3] the target is Estrogen receptor (Homo sapiens) (UniProt P03372). In words: qHTS assay to identify small molecule antagonists of the estrogen receptor alpha (ER-alpha) signaling pathway (AID 743069; active means well fitted curve in the direction sought with a large enough effect in the signal ratio in the repeat runs, not every such curve was filed as active; the % refers to the signal ratio). Put shortly:
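Compound effects are measured against 17beta-estradiol stimulation in HEK293 cells with a UAS-controlled beta-lactamase reporter for ER-alpha. Exposure lasts 18 hr at 37C; LiveBLAzer B/G FRET substrate follows for 2 hr at room temperature.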
(Quantitative high-throughput screening tests each substance at several concentrations.)

Test [4] is described as follows: qHTS assay to identify small molecule antagonists of the estrogen receptor alpha (ER-alpha) signaling pathway - cell viability counter screen (AID 743074; calls by dose curve;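 further: HEK293 cells carrying ER-alpha-UAS-bla reporter stimulated with 17beta-estradiol; nearly all actives have a fitted effect of over 45% in size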).
The target in test [5] is Estrogen receptor (Homo sapiens) (UniProt P03372). In words: qHTS assay to identify small molecule agonists of the estrogen receptor alpha (ER-alpha) signaling pathway (AID 743075; calls by dose curve).
For test [6] the target is unchanged. In words: qHTS assay to identify small molecule agonists of the estrogen receptor alpha (ER-alpha) signaling pathway using the BG1 cell line (AID 743079). Further: nearly all actives have a fitted effect of over 20% in size. Further: potency means the concentration at half of the fitted maximal effect. As to conditions: BG1Luc4E2 cells, ERE-luciferase agonist, 22 h; activation: at 70.3 µM (top of the series) unless noted.
The nature of test [7]: qHTS assay to identify small molecule antagonists of the estrogen receptor alpha (ER-alpha) signaling pathway using the BG1 cell line (AID 743080; calls by dose curve;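 further: BG1 cells stimulated with 17beta-estradiol alongside compound; nearly all actives have a fitted effect of over 25% in size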). Put shortly: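 Luminescence from a 4×ERE-luciferase reporter in BG1-Luc-4E2 cells served as read-out. Cells, pre-cultured 5 days in stripped-serum phenol-red-free medium, were exposed to compound with 17beta-estradiol co-stimulation for 21.5 h at 37 C.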

Test [8] can be described thus: qHTS assay to identify small molecule antagonists of the estrogen receptor alpha (ER-alpha) signaling pathway using the BG1 cell line - cell viability counter screen (AID 743081).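 Further: compound given together with 17beta-estradiol as the ER stimulus; nearly all actives have a fitted effect of over 45% in size.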
In test [9] the target is Aromatase (Homo sapiens) (UniProt P11511). Briefly: qHTS assay to identify aromatase inhibitors (AID 743083). Further: nearly all actives have a fitted effect of over 55% in size.
A short description of test [10]: qHTS assay to identify aromatase inhibitors - cell viability counter screen (AID 743084).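 Further: cells stimulated with testosterone during compound exposure; nearly all actives have a fitted effect of over 55% in size.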
Test [11] can be described thus: qHTS assay to identify small molecule that activate the aryl hydrocarbon receptor (AhR) signaling pathway - cell viability counter screen (AID 743086).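 Further: HepG2 liver cells carrying the AhR DRE luciferase reporter; nearly all actives have a fitted effect of over 45% in size.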 Put shortly:
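Cytotoxicity counter screen: CellTiter-Fluor signal (30 min, 37 C) in 4000 HepG2 cells/well carrying the DRE-luciferase reporter, following 24 h compound exposure at 37 C.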

Test [12] can be described thus: qHTS assay to identify small molecule antagonists of the peroxisome proliferator-activated receptor gamma (PPARg) signaling pathway - cell viability counter screen (AID 743194). Further: nearly all actives have a fitted effect of over 55% in size. As to conditions: Potency: co-treated with 50 nM rosiglitazone unless noted. Put shortly:
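Viability was measured as CellTiter-Glo luminescence in GeneBLAzer PPARg UAS-bla HEK293H cells. These cells had been exposed 17 h at 37 C to compounds together with rosiglitazone at 50 nM final, with the beta-lactamase readout taken in the same wells.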

The nature of test [13]: qHTS assay for small molecule agonists of the antioxidant response element (ARE) signaling pathway (AID 743202; active means well fitted activation curve with a large enough effect in the signal ratio in the repeat runs, not every such curve was filed as active; the % refers to the signal ratio). Put shortly:
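An ARE-responsive beta-lactamase gene stably integrated in HepG2 cells serves as reporter. After 5 h plating and 16 h compound incubation at 37 C, fluorescence of the B/G FRET substrate was measured.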

The nature of test [14]: qHTS assay for small molecule agonists of the antioxidant response element (ARE) signaling pathway - cell viability counter screen (AID 743203; calls by dose curve; further: nearly all actives have a fitted effect of over 55% in size). Put shortly: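 ARE-bla HepG2 cells were plated, rested 5 h at 37C/5% CO2, then exposed to compounds in DMSO for 16 h. Viability was read as CellTiter-Glo luminescence after 30 min at room temperature, in the same wells as the ARE screen.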

Test [15] in a line: qHTS assay for small molecule activators of the heat shock response signaling pathway - cell viability counter screen (AID 743209). Further: nearly all actives have a fitted effect of over 50% in size. Put shortly: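 HSE-bla HeLa cells plated overnight, then exposed to Tox21 compounds (23 nL in DMSO) for 5 h at 37 C. After the bla reporter read, CellTiter-Glo was added in the same wells and luminescence read after 30 min at room temperature.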

A short description of test [16]: qHTS assay for small molecule activators of the heat shock response signaling pathway (AID 743210; active means well fitted activation curve with a large enough effect in the signal ratio in the repeat runs, with a control signal flat, not every such curve was filed as active; the % refers to the signal ratio;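 further: HeLa cells with beta-lactamase reporter driven by heat shock elements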). In short, it runs like this: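 In HSE-bla HeLa cells, 5 h compound incubation (37 C) precedes addition of LiveBLAzer B/G substrate; after 2.5 h at room temperature, fluorescence intensity indicates reporter induction.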
The nature of test [17]: qHTS assay to identify small molecule agonists of the peroxisome proliferator-activated receptor delta (PPARd) signaling pathway - cell viability counter screen (AID 743211). Further: nearly all actives have a fitted effect of over 55% in size. Put shortly: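 In the same wells used for beta-lactamase reporter measurement, cytotoxicity is scored by CellTiter-Glo. HEK293H PPARd-bla cells receive compound for 17 h at 37C following a 5 h settling period.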

Test [18] deals with Peroxisome proliferator-activated receptor gamma (Homo sapiens) (UniProt P37231). In words: qHTS assay to identify small molecule agonists of the peroxisome proliferator-activated receptor gamma (PPARg) signaling pathway (AID 743094; active means well fitted activation curve with a large enough effect in the signal ratio in the repeat runs, not every such curve was filed as active; the % refers to the signal ratio). Put shortly: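 GeneBLAzer PPARg UAS-bla HEK293H cells were plated, rested 5 h, then exposed to compounds for 17 h at 37C. Beta-lactamase activity was read by LiveBLAzer B/G FRET substrate fluorescence after 1 h at room temperature.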

For test [19] the target is unchanged. In words: qHTS assay to identify small molecule antagonists of the peroxisome proliferator-activated receptor gamma (PPARg) signaling pathway (AID 743191; calls by dose curve; further: nearly all actives have a fitted effect of over 30% in size). Put shortly: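 Beta-lactamase reporter under UAS control in HEK293H PPARg-bla cells; compound treatment 17 h at 37C. Read-out: fluorescence intensity after 1 h room-temperature incubation with LiveBLAzer B/G FRET substrate.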

Test [20] addresses Aryl hydrocarbon receptor (Homo sapiens) (UniProt P35869). Briefly: qHTS assay to identify small molecule that activate the aryl hydrocarbon receptor (AhR) signaling pathway (AID 743085).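 Further: HG2L7.5c1 human HepG2 liver cells with stably integrated DRE-driven firefly reporter; nearly all actives have a fitted effect of over 15% in size.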 In short, it runs like this: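 Stably transfected human liver carcinoma cells (HG2L7.5c1; 20 DRE-firefly luciferase) were incubated 5 h, dosed, and kept 24 h at 37C. Agonism was scored from increased luciferase luminescence.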

Chain of Peroxisome proliferator-activated receptor gamma (Homo sapiens) (P37231 whole entry, looked up): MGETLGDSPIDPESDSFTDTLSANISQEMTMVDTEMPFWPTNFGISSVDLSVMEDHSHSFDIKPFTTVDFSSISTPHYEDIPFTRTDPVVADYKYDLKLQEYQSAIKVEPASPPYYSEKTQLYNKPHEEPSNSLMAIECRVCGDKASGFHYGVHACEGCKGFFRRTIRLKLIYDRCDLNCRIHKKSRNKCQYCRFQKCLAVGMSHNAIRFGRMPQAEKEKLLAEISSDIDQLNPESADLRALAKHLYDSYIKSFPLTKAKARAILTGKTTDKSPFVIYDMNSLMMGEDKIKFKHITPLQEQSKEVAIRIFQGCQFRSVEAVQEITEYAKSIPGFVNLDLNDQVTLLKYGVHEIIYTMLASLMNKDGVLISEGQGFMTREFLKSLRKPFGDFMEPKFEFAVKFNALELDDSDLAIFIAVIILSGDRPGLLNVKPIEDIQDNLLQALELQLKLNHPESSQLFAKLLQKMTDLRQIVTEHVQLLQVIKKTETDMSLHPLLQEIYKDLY
Chain of Estrogen receptor (Homo sapiens) (P03372 whole entry, looked up): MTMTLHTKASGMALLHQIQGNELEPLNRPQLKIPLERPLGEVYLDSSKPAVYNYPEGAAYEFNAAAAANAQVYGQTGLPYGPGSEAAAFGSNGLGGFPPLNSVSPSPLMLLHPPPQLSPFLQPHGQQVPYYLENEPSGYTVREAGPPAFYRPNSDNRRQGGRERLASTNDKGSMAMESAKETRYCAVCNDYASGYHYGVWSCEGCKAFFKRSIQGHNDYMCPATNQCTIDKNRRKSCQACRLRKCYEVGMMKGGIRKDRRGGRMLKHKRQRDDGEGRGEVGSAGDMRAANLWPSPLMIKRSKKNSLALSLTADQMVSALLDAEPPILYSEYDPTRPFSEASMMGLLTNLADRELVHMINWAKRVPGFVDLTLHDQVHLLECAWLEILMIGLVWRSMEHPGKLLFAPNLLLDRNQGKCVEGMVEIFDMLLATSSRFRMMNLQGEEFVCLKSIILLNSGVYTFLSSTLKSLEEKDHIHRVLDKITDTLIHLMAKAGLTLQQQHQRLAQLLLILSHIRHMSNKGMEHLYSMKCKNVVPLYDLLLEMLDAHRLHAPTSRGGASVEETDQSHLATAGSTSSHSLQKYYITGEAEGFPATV
Chain of Aryl hydrocarbon receptor (Homo sapiens) (P35869 whole entry, looked up): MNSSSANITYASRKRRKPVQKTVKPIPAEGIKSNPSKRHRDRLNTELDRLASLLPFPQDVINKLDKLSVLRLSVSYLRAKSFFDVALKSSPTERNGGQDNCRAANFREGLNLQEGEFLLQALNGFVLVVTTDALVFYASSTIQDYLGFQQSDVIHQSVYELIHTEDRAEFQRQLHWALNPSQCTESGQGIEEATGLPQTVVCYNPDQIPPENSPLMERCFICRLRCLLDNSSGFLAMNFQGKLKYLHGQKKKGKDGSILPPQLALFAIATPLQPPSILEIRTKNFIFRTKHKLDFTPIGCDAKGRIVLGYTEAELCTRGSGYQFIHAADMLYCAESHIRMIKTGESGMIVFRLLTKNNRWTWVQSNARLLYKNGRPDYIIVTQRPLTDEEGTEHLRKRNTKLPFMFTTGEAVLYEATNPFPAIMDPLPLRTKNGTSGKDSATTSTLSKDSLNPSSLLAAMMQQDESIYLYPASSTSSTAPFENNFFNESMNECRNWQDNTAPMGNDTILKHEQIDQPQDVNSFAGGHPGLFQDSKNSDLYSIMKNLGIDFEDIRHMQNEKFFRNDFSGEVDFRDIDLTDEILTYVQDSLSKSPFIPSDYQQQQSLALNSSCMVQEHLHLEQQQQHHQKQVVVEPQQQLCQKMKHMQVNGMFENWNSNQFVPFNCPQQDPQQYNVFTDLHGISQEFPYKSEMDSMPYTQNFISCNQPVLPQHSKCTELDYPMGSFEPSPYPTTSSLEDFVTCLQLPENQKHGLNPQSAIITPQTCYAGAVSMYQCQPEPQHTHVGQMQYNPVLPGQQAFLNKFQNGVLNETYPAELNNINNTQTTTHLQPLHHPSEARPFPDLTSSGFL
Chain of Aromatase (Homo sapiens) (P11511 whole entry, looked up): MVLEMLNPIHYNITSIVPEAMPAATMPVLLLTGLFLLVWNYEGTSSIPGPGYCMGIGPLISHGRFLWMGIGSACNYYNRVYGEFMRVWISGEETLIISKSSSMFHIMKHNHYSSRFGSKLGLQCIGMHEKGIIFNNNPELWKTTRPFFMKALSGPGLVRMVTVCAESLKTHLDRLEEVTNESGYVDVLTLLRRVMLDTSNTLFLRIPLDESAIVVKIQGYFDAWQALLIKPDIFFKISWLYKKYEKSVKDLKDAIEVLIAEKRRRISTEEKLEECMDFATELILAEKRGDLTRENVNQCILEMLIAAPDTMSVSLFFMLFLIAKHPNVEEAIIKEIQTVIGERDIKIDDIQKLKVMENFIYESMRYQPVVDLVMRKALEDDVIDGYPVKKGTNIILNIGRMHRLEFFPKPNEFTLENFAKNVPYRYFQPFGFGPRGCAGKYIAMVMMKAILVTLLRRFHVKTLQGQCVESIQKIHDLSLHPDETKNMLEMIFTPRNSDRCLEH

Regarding `CC(=O)CC(=O)N(C)C`, the Potency result in test [1], in test [2], in test [3], in test [4], in test [5] and in test [6] was “inactive” each time. In addition, the Potency entry in test [7], in test [8], in [9], in test [10], in test [11] and in test [12] was “inactive” in each case. For the same molecule, the Potency entry in [13], in [14], in test [15], in test [16] and in [17] was “inactive” in each case.

Turning to `COc1c2ccoc2cc2oc(=O)ccc12`, the Potency result in [1], in test [2], in test [4], in test [5], in [6] and in test [7] was “inactive” throughout. In addition, the Potency entry in test [8], in test [9], in [10], in test [11], in [18] and in test [19] was “inactive” each time. Also, the Potency entry in test [12], in test [14] and in test [16] was “inactive” each time.

Take `CCCCCCCCC(=O)O`: the Potency entry in test [1], in test [2], in test [3], in [4], in test [5] and in [6] was “inactive” throughout. For the same molecule, the Potency entry in test [7], in test [8], in test [9], in test [10], in test [20] and in test [11] was “inactive” throughout. Moreover, the Potency result in test [12], in [13], in test [14], in [15], in test [16] and in test [17] was “inactive” in each case.

On to `CCOC(=O)c1ccc(O)cc1`, for which the Potency result in test [1], in test [2], in [3], in test [4], in [5] and in [8] was “inactive” each time. Moreover, the Potency result in [9], in test [10], in test [20], in test [11], in test [12] and in [13] was “inactive” throughout. The Potency result in test [14], in test [16] and in test [17] was “inactive” throughout. Besides, in test [6], the Potency was 23.7 µM (active) and 30.6 µM (active).

Turning to `C=C1C[C@]23C[C@@]1(O)CC[C@H]2[C@@]12C=C[C@H](O)[C@@](C)(C(=O)O1)[C@H]2[C@@H]3C(=O)O`, the Potency entry in test [1], in test [2], in test [4], in [8], in test [9] and in test [10] was “inactive” throughout. In addition, the Potency result in [20], in test [11], in test [18], in [19], in test [12] and in test [13] was “inactive” in each case. The Potency entry in [14] and in test [17] was “inactive” throughout.

In the case of `CCCCCC(C)=O`, the Potency entry in [1], in test [2], in [4], in test [8], in [9] and in test [10] was “inactive” each time. Further, the Potency entry in test [20], in test [11], in test [18], in test [19], in test [12] and in [14] was “inactive” in each case. Further, the Potency entry in test [15] and in [16] was “inactive” in each case.

Take `CC(=O)OCCC(C)C`: the Potency entry in [1], in [2], in [4], in [8], in test [9] and in test [10] was “inactive” in each case. For the same molecule, the Potency entry in [20], in test [11], in test [18], in test [19], in test [12] and in test [14] was “inactive” in each case. The Potency result in test [16] was “inactive”.

For `O=[N+]([O-])c1ccccc1C(F)(F)F`, the Potency entry in test [1], in test [2], in test [3], in test [4], in test [5] and in test [6] was “inactive” throughout. Also, the Potency entry in test [7], in test [8], in [9], in [10], in [11] and in test [18] was “inactive” throughout. For the same molecule, the Potency result in test [19], in test [12], in test [13], in test [14], in test [15] and in [16] was “inactive” throughout.

For `C=C(CC(=O)O)C(=O)O`, the Potency entry in test [1], in test [2], in [4], in test [8], in test [9] and in [10] was “inactive” in each case. Also, the Potency result in test [20], in test [11], in [18], in [19], in [12] and in [13] was “inactive” each time. Also, the Potency result in test [14], in test [16] and in [17] was “inactive” throughout.

On to `Cc1cc(CC(=O)O)n(C)c1C(=O)c1ccc(Cl)cc1`, for which the Potency result in test [1], in test [2], in test [4], in [8], in test [9] and in test [10] was “inactive” each time. Besides, the Potency result in test [20], in test [11], in test [18], in [19], in test [12] and in test [13] was “inactive” each time. The Potency result in test [14], in [15], in test [16] and in [17] was “inactive” throughout.

For the molecule `O=c1n(CCCN2CCN(c3cccc(Cl)c3)CC2)nc2ccccn12`, the Potency entry in [1], in [2], in test [4], in test [8], in test [9] and in test [10] was “inactive” in each case. Further, the Potency entry in test [20], in test [11], in [12], in test [14], in test [15] and in [16] was “inactive” throughout.
